According to PubChem BioAssay AID652104 (National Center for Advancing Translational Sciences (NCATS), 2013):
The whole screen tested about 410,000 compounds, of which about 7,200 (1.8%) were called active. Another 7% or so got no clear call; they are omitted. What follows is part of a selection rich in actives, with near analogues and random picks from the rest. A number with no mark means an inactive call. Calls follow the shape of the dose curve; as a rule, active = well fitted activation curve with a large enough effect; inconclusive = small, poorly fitted or top-dose-only effect, or another doubt; inactive = no such curve, though single readings can be large or run the other way.

Assay: qHTS of TDP-43 Inhibitors; also: nearly all actives have a fitted effect of over 50% in size; as to growth rescue (activation): % of control where 0% means no effect
Settings: TDP-43 expressing yeast growth rescue, BacTiter-Glo, 24 h; series mostly up to 46.1 µM; growth rescue (activation): at the top concentration
Procedure, shortened: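 Luminescence from BacTiter-Glo reports growth of TDP-43-expressing yeast after 24 hr at 30 deg C with compound. Cells were raffinose-pregrown to mid-log, then seeded in galactose medium at OD600=0.02.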
Potency is read from the fitted curve at half-maximal effect.

SMILES | growth rescue (activation) | Potency
CC1CC(C)(C)NC(=S)N1CCC(=O)N1CCN(Cc2ccccc2)CC1 (centres undefined) | -6.5% | 
O=C(c1c(F)cccc1Cl)N1CCN(S(=O)(=O)c2ccc3c(c2)OCCCO3)CC1 |  | 14.1 µM (active)
CN(Cc1ccccc1)c1ncnc2onc(-c3ccc(F)cc3)c12 |  | 35.5 µM (active)
CCc1ccc(NC(=O)c2nn(-c3ccc(C)cc3)c(=O)n(C)c2=O)cc1 | 19% [at 9.22 µM] | 
O=C(NCc1ccccc1)c1cc(-c2cccc(Cl)c2)on1 | 10.6% | 
CC(C)Oc1ccc(CNC(=O)C2CCN(c3nc4ccccc4n(C)c3=O)CC2)cc1 | 2.78% | 
Cn1c(=O)c2sccc2n2c(CCC(=O)NCc3ccccc3Cl)nnc12 | -16.2% | 
COc1ccc(Cl)cc1NC(=O)CSc1nc(=O)[nH]c2c1CCCC2 | 20.8% | 
CC(=O)c1c(C)n(S(=O)(=O)c2ccc(Cl)cc2)c2ccc(NS(=O)(=O)c3ccc(Cl)cc3)cc12 | 26.6% | 
Cc1ccc(N2CC(c3nnc(Cc4ccccc4Cl)o3)CC2=O)cc1 (centres undefined) | 22.1% | 
N#Cc1ccc(C2=CC(=O)C[C@H](c3ccc(Cl)cc3)C2)cc1 |  | 17.8 µM (active)
Cc1cccc(-n2c(SCC(N)=O)nc3c(oc4ccccc43)c2=O)c1 | 26.1% | 
C=CCNc1nc(N)c([N+](=O)[O-])c(NC2CCCCC2)n1 |  | 7.08 µM (active)
N#Cc1ccc(C(C(=O)NCc2ccccc2)n2c(=O)c(-c3ccco3)nc3ccccc32)cc1 (centres undefined) | 16.3% | 
CCCCOc1ccc(NC(=O)c2cc3c(n(-c4ccc(Cl)cc4)c2=O)CCCC3=O)cc1 | -8.97% | 
O=c1cnnc(Nc2ccccc2)[nH]1 | -16.7% | 
O=C(/C=C/c1cn(CC(O)CN2CCc3ccccc32)c2ccccc12)c1ccc(Br)cc1 (centres undefined) | -30.3% | 
CCN1CCN(C2CCCCC2NS(=O)(=O)c2ccc(Cl)cc2)CC1 (centres undefined) | 17.9% | 
CCC(C)[C@H]1COCCS(=O)(=O)N1Cc1ccc(C)cc1 (some centres undefined) | 24.2% | 
Cc1nnc(SCc2cccc(Cl)c2)n(N)c1=O | -2.32% | 
CC(=O)c1cccc(Nc2ccc3cc(S(=O)(=O)N4CCC(C)CC4)ccc3n2)c1 | 26.4% | 
CCOC(=O)c1ccc(NC(=O)CCS(=O)(=O)c2ccc3c(c2)oc(=O)n3C)cc1 | 21.4% | 
NC(=O)CSc1c[nH]c2ccccc12 | -0.941% | 
Cc1ccccc1-n1nnnc1SCCCC(=O)c1ccc(F)cc1 |  | 35.5 µM (active)
CCOC(=O)c1c(NC(=O)Cc2coc3ccc(CC)cc23)sc2c1CCC2 | 9.45% | 

SMILES | growth rescue (activation) | Potency
COc1ccc2c(c1)c1ncn(Cc3ccccn3)c(=O)c1n2C | -11.4% | 
CCCNC(=O)C1CCC(Cn2c(=O)c3sccc3n(Cc3ccccc3F)c2=O)CC1 (centres undefined) | 5.85% | 
CCCCCn1c(=O)c(C(=O)OCC)c(Cl)c2ccccc21 | -8.57% | 
Cc1ccccc1NC(=O)CN1C(=O)C(C)(C)c2ccccc21 | 21.2% | 
O=Cc1c(Cl)cccc1Cl | 22.7% | 
Nc1nc(NCC2CCCO2)nc(Nc2ccccc2F)c1[N+](=O)[O-] (centres undefined) | -0.227% | 
CCC(C)c1ccc2oc(-c3ccc(NC(=O)c4cc5ccccc5o4)cc3)nc2c1 (centres undefined) | 19.4% | 
CCOc1ccc(N(CC)C(=O)c2noc3c2COc2ccc(C)cc2-3)cc1 | 3.89% | 
C=CCSc1nnc(Cn2c(=O)sc3ccccc32)n1C | 9.94% | 
CC(C)(C)NC(=O)NC(=O)COC(=O)Cc1ccc(Cl)cc1Cl |  | 35.5 µM (active)
O=C(c1ccc2c(c1)N(Cc1ccccc1F)C(=O)c1ccccc1S2(=O)=O)N1CCOCC1 | -5.9% | 
O=C(Nc1nnc(-c2ccc(Cl)cc2)o1)c1ccccc1Br |  | 7.08 µM (active)
CCOC(=O)c1ccc(N2C(=O)CC(N(C)Cc3ccccc3)C2=O)cc1 (centres undefined) |  | 2.82 µM (active)
Cc1ccc(C2CCN(C(=O)c3cnn(-c4ccccc4Cl)c3C3CCN(C(=O)OC(C)(C)C)CC3)C2)cc1 (centres undefined) | 14.4% | 
COc1cccc(CNC(=O)C(=O)NCC(c2cccs2)S(=O)(=O)c2ccccc2)c1 (centres undefined) | -8.15% | 
O=C(CSc1nccn1Cc1ccc(Cl)cc1)NCc1ccccc1 | 9.99% [at 9.22 µM] | 
Cn1c(C(=O)Nc2cccc(C(F)(F)F)c2)cc2c(=O)n3ccccc3nc21 | 15% | 
CC(C)c1ccc(C2CC(=O)N3CN(C4CCCCC4)CSC3=C2C#N)cc1 (centres undefined) | -0.958% | 
COc1cc(CNC(=O)c2cc3n(n2)CCCN(Cc2cccc(F)c2)C3=O)cc(OC)c1OC | 11.2% | 
CCc1cc2c(NC(Cc3ccccc3)C(=O)O)ncnc2s1 (centres undefined) | 6.4% | 
CC(=O)c1ccc(NC(c2ccc(F)cc2)c2nnc(-c3ccccc3)o2)cc1 (centres undefined) | 1.24% | 
O=C(Oc1cccc(C(=S)N2CCOCC2)c1)c1cccc(Cl)c1 |  | 12.6 µM (active)
Cc1ccc(S(=O)(=O)c2nc(-c3ccco3)oc2SCC(=O)Nc2ccc(F)cc2)cc1 | 25% | 
COc1cc(C(=O)NC(=S)NCc2ccco2)cc(OC)c1OC | -2.12% | 
CCCc1c(-c2ccccc2F)ncn1Cc1ccccc1OC | 15.3% | 

SMILES | growth rescue (activation) | Potency
CC1CCN(C(=O)c2ccc(S(=O)(=O)Cc3cc(F)ccc3F)c([N+](=O)[O-])c2)CC1 |  | 11.2 µM (active)
CC(=O)N1CCc2cc(S(=O)(=O)NC(Cc3ccccc3)C(=O)NCc3ccc(C)cc3)ccc21 (centres undefined) | 12.9% | 
Cc1ccc2nc(-c3ccccc3)c(CC3CCCCC3)n2c1 | 0% | 
CC(=O)Nc1ccc(-c2ccnc3c2CC(C(=O)NC(C)C)O3)cc1 (centres undefined) | 22.5% | 
COc1cc(OC)c(NC(=O)c2nc(-c3ccncc3)no2)cc1Cl | 5.65% | 
CCOC(=O)c1cc(-c2ccccc2)n(CCC(=O)Nc2ccccc2CC)c1C | -0.302% | 
Nc1ccccc1Sc1ccc(C(F)(F)F)cc1[N+](=O)[O-] |  | 11.2 µM (active)
Cc1cccc2cc3c(N)c(C(=O)N4CCCc5ccccc54)sc3nc12 |  | 15.8 µM (active)
CC1CC(=O)N(CC(=O)Nc2cccc(Cl)c2)c2ccccc2S1(=O)=O (centres undefined) | -1.06% | 
Cc1ccc(OCC(=O)Nc2ccc3oc(=O)ccc3c2)cc1C | 8.17% | 
COc1ccc(CCNc2cc(C)nc3c(-c4ccc(Cl)cc4)c(C)nn23)cc1OC |  | 20 µM (active)
Cc1ccc2oc3c(c(=O)c2c1)C(c1ccc(O)cc1)N(Cc1ccc2c(c1)OCO2)C3=O (centres undefined) | -1.95% | 
CC(=O)Nc1ccc(NC(=O)C2CCCN2S(=O)(=O)c2cccc(C(F)(F)F)c2)cc1 (centres undefined) | 14.9% | 
Cc1cc(-c2n[nH]c(=S)n2/N=C/C(Br)=C/c2ccccc2)n[nH]1 |  | 35.5 µM (active)
COCCCNC(=S)N1CCCC(c2nc3cc(C)c(C)cc3[nH]2)C1 (centres undefined) | -14.1% [at 0.397 µM] | 
CCOc1ccc(NC(=O)CN(Cc2ccccc2)S(=O)(=O)c2ccc(Cl)cc2)cc1 | 16.1% | 
Fc1ccc(-c2nc(Nc3cccc(Cl)c3)nc3c2COc2ccccc2-3)cc1 | 2.51% | 
O=C(CO/N=C/c1ccccc1O)NNC(=O)c1ccccc1Cl |  | 3.16 µM (active)
Cc1ccc(C)c(N2CCN(C(c3ccccc3)c3nnc(-c4ccccc4)o3)CC2)c1 (centres undefined) | 20.5% | 
CN1CCN(c2ccc(CNS(=O)(=O)c3cccc(F)c3)cc2)CC1 | 7.06% | 
O=[N+]([O-])c1ccc2c(c1)Nc1nc3ccccc3nc1N2 |  | 22.4 µM (active)
CCc1ccccc1NS(=O)(=O)c1ccc2nc(-c3ccccc3)[nH]c2c1 | 23% | 
COc1ccccc1N1CCN(C(=O)CSc2ncnc3c2cnn3-c2ccc(C)c(C)c2)CC1 | 4.55% | 
CSc1nc(-c2ccc(F)cc2)nc2c1Cc1c(CO)cnc(C)c1O2 | 21.5% | 
Cc1ccc(C(=O)COC(=O)CCCC(=O)NC2CCCCC2)cc1[N+](=O)[O-] | 5.33% | 

SMILES | growth rescue (activation) | Potency
Cc1cccc(Cn2c(CN3CCC(C(=O)NCc4ccccc4Cl)CC3)cc3ccccc32)c1 | 3.69% | 
CCCOc1ccc(C2c3c(-c4ccccc4O)n[nH]c3C(=O)N2Cc2cccnc2)cc1 (centres undefined) | -2.59% | 
CCN(CCn1cccn1)Cc1cn[nH]c1-c1ccc(OC)cc1F | 3.87% | 
CN(Cc1ccccc1)C(=O)c1cc2c(=O)n(C)c3ccccc3c2s1 | -22% | 
Cc1cccc(NC(=O)C2CCN(S(=O)(=O)c3c(C)noc3/C=C/c3ccco3)CC2)c1 | 2.24% | 
CCCCN1CC(c2nc3ccccc3n2CCCCOc2ccc(C)cc2C)CC1=O (centres undefined) | -86.6% | 
Cc1cccn2c(=O)c3cc(C(=O)NC(C)c4ccccc4)c(=N)n(CCCO)c3nc12 (centres undefined) | -8.98% | 
Cc1nn(-c2ccccc2)c(-n2cccc2)c1C(=O)O | 2.82% | 
COc1ccc(Br)cc1CNC(=O)c1cc(=O)[nH]c2ccc(S(=O)(=O)N3CCCC3)cc12 | 18.9% | 
CCOC(=O)CN1C(=O)C(O)(CC(=O)c2ccccn2)c2ccccc21 (centres undefined) | 9.65% | 
Cc1ccccc1-n1nc(SCC(=O)O)sc1=S | 7.29% | 
O=C(COC(=O)c1ccc(Oc2ccccc2)cc1)Nc1nnc(-c2ccccc2)o1 |  | 22.4 µM (active)
Cc1nc(C)c(-c2csc(NCCc3ccccc3)n2)s1 |  | 15.8 µM (active)
COc1cc(NC(=O)c2noc3c2CSc2ccccc2-3)cc(OC)c1OC | -10.4% | 
CCOC(=O)c1ccc(NC(=O)CC2C(=O)N(c3ccccc3)C(=O)N2Cc2cccs2)cc1 (centres undefined) | 11.2% | 
COC(=O)CN1C(=O)CSc2ccc(S(=O)(=O)Nc3cc(C)ccc3C)cc21 | -1.74% | 
Cc1cccc(N2CCN(C3=C(c4ccccc4)C(=O)c4ccccc43)CC2)c1C | 14.2% | 
COc1cc2[nH]c(=O)n(Cc3ccc(C(=O)NCc4ccc(C)cc4)cc3)c(=O)c2cc1OC | 13.5% | 
COC(=O)c1sc(N)c(C(=O)OC)c1COC(=O)CNS(=O)(=O)c1ccc(C)cc1 | 17.9% | 
CCOC(=O)c1ccc(CSc2nnc3cc(C)c4ccccc4n23)cc1 |  | 22.4 µM (active)
COc1cc(NC(=O)CSc2ccc(-c3cccnc3)nn2)cc(OC)c1 | -17.4% | 
O=S(=O)(NCC1OCCc2ccccc21)c1ccccc1 (centres undefined) |  | 10 µM (active)
CCc1nccn1S(=O)(=O)c1cc(Br)ccc1Br | -1.87% | 
COc1ccc(-c2cc(-c3nc(-c4cc(OC)c(OC)c(OC)c4)no3)[nH]n2)c(OC)c1 | 11.5% | 
